15 compounds from PubChem BioAssay can be followed below.

For part of these data: Results with a measured potency or affinity are listed apart. Active and inactive are the calls of the source.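 Rule for the calls, unless noted: active = fluorescence ratio normalized to control raised more than 50% in primary screen plus both repeat runs; inactive = the rest.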

The subject of assay [1] is TRPC4 beta (transient receptor potential cation channel C4), mouse. Nature of the assay: activators of mouse TRPC4 channel, confirmation, cell-based, Fluo4 calcium, HEK293 TRPC4beta/mu-opioid, duplicates, 10 µM (AID 2426). The note with it: Fluo4 calcium fluorescence, at 10 µM; stronger effect = higher value.
For assay [2], the system named is transient receptor potential cation channel C4 beta (TRPC4), mouse. Nature of the assay: activators of mouse TRPC4 channel, confirmation, cell-based, second round, Fluo4, HEK293 TRPC4beta/mu-opioid, 1 µM (AID 2461;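 active = primary screen active and over 50% activation in each of two duplicate runs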). Particulars: Fluo4 calcium fluorescence, at 1 µM; stronger effect = higher value.
Assay [3] relates to TRPC4 (transient receptor potential cation channel C4 beta), mouse. Nature of the assay: positive allosteric modulators of mouse TRPC4, confirmation, cell-based, second round, Fluo-4, HEK293 TRPC4beta/mu-opioid, 1 µM (AID 2554;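 active = primary screen hit whose fluorescence ratio, in both repeats, exceeds the weak agonist control mean by 3 SD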). Particulars: DAMGO EC20, Fluo-4 calcium flux, at 1 µM; stronger effect = higher value.
Assay [4] relates to TRPC4 beta (transient receptor potential cation channel C4), mouse. The experiment in a line: positive allosteric modulators of mouse TRPC4, confirmation, cell-based, Fluo-4, HEK293 TRPC4beta/mu-opioid (AID 2555;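 active = primary screen hit whose calcium fluorescence ratio, in both repeats, exceeds the weak agonist control mean by 3 SD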). Particulars: DAMGO EC20, Fluo-4 calcium flux, at 10 µM; stronger effect = higher value.
In assay [5] the target is Short transient receptor potential channel 4 (Mus musculus) (UniProt Q9QUQ5). Nature of the assay: inhibitors of mouse TRPC4 channel, confirmation, cell-based, Fluo4, HEK293 TRPC4beta/mu-opioid (AID 2636;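 active = calcium signal cut by more than 3 SD below the full-agonist control yet still positive, in both repeats and the earlier primary screen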). Particulars: DAMGO, Fluo4 calcium flux, at 10 µM; stronger effect = higher value.
Chain of Short transient receptor potential channel 4 (Mus musculus) (Q9QUQ5 whole entry, looked up): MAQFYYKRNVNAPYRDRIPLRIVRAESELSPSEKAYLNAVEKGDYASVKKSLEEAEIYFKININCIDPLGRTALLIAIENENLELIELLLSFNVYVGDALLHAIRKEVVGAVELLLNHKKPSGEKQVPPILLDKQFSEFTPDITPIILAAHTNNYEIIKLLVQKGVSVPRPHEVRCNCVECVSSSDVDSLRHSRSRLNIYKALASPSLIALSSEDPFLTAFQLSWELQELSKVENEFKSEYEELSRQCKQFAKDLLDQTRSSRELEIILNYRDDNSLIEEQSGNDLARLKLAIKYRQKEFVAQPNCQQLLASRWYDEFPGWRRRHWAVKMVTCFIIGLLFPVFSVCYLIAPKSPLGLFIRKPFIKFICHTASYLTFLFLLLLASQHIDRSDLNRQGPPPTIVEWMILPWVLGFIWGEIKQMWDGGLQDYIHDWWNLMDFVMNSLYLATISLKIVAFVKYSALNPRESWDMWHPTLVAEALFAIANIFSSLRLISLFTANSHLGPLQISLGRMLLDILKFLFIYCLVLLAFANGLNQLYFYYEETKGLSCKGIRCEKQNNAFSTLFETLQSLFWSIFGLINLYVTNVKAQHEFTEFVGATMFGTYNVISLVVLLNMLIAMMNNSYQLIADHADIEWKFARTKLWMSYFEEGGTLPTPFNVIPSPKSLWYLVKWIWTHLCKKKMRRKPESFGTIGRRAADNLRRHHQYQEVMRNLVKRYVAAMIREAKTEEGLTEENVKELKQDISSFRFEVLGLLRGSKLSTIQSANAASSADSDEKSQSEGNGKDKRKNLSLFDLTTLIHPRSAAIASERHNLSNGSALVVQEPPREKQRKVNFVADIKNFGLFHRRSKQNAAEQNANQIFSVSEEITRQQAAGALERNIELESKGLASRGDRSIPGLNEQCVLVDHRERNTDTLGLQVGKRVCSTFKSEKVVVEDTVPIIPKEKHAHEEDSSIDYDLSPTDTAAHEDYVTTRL
Assay [6] has the same target. Nature of the assay: inhibitors of mouse TRPC4 channel, confirmation, cell-based, second round, Fluo4, HEK293 TRPC4beta/mu-opioid, 1 µM (AID 2637;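 active = calcium signal ratio cut to more than 3 SD under the fully stimulated control mean yet still positive, in both repeats and the primary screen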). Particulars: Fluo4 calcium flux, DAMGO, at 1 µM; stronger effect = higher value.
Assay [7] shares this target. The experiment in a line: mouse TRPC4 channel activators, dose response, cell-based, HEK293 TRPC4/mu-opioid, Fluo-4 calcium (AID 434937;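 active = primary screen activator hit with a dose response curve and TRPC4 channel activation at any tested dose; inactive = no activation, no dose response, or not a primary hit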).
The target is the same in assay [8]. Nature of the assay: TRPC4 positive allosteric modulators, dose response, cell-based, HEK293 TRPC4/mu-opioid, Fluo-4 calcium, EC20 DAMGO (AID 434941;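 active = earlier screen potentiator hit that boosts the TRPC4 ion channel at some dose, with a dose response; inactive = no potentiation, no dose response, or not a prior hit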;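 note: calcium entry triggered by an EC20 dose of DAMGO at the co-expressed mu-opioid receptor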).
For assay [9] the target is unchanged. Nature of the assay: mouse TRPC4 channel inhibitors, dose response, cell-based, HEK293 TRPC4/mu-opioid, Fluo-4 calcium (AID 434942;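 active = primary screen inhibitor hit that blocks the TRPC4 channel at some tested dose, yielding a dose curve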).
Assay [10] deals with Short transient receptor potential channel 6 (Mus musculus) (UniProt Q61143). The experiment in a line: inhibition of mouse TRPC6 channel, confirmation, selectivity assay for TRPC4 inhibitor project, cell-based, HEK293, membrane potential dye, duplicate (AID 434948;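 active = active in primary screen and both duplicates, each dropping signal beyond three positive-control SD with fluorescence still positive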). The note with it: HEK293 TRPC6, membrane potential dye fluorescence, at 10 µM, stimulated with maximal-effect acetylcholine; stronger effect = higher value.
Chain of Short transient receptor potential channel 6 (Mus musculus) (Q61143 whole entry, looked up): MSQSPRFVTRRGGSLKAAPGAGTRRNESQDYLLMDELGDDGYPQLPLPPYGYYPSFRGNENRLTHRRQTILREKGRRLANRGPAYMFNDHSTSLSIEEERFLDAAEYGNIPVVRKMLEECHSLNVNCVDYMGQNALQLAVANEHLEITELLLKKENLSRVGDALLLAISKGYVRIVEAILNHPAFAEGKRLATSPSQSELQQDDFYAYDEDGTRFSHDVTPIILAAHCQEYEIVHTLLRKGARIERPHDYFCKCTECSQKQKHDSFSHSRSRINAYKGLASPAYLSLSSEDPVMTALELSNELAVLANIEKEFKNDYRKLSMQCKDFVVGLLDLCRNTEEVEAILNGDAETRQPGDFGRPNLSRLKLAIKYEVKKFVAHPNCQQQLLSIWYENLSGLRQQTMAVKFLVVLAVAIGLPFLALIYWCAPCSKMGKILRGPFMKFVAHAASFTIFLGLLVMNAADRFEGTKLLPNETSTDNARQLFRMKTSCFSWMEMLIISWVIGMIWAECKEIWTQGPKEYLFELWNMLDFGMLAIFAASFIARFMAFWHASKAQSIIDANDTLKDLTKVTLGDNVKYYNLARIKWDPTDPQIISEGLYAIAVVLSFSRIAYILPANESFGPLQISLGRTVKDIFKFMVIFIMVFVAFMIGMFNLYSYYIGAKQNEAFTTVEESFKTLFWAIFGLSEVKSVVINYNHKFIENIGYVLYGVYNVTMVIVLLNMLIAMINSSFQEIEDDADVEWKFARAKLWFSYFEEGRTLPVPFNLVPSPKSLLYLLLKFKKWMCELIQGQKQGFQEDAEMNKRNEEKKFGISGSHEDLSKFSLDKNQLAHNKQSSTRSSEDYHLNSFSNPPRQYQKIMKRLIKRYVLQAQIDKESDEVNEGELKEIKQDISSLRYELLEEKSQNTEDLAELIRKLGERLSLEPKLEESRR

The target is the same in assay [11]. Nature of the assay: activation of mouse TRPC6 channel, confirmation, selectivity assay for TRPC4 activator project, cell-based, HEK293, membrane potential dye, duplicate (AID 434950;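 active = membrane potential signal rise above negative control mean plus 3 SD in both duplicates, also active in the earlier TRPC4 screen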). Particulars: HEK293 TRPC6, membrane potential fluorescence, at 10 µM; stronger effect = higher value.
Assay [12] has the same target. The experiment in a line: TRPC6 potentiation by TRPC4 potentiator hits, confirmation, selectivity assay for TRPC4 potentiator project, HEK293 cells, membrane potential dye, duplicate (AID 434952;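 active = compound raising the membrane signal above positive-control mean plus 3 SD in both repeats, and a primary screen hit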). Particulars: HEK293 TRPC6, membrane potential dye fluorescence, at 10 µM, maximal acetylcholine added after compound; stronger effect = higher value.
Assay [13] concerns the target Short transient receptor potential channel 4 (Mus musculus) (UniProt Q9QUQ5). The experiment in a line: calcium flux activators in TRPC4/5HT1a cells, counter-screen for TRPC4 activator project, cell-based, second counter screen, HEK293 TRPC4/5HT1a, Fluo-4 (AID 434977;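 active = calcium signal rise above buffer-control mean plus 5 SD in both duplicates, and also a hit in the primary screen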;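 for activation: plate controls were assay buffer for no effect and maximal serotonin response for full effect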). Particulars: Fluo-4 calcium flux, at 10 µM; stronger effect = higher value.
Assay [14] is described as follows: calcium flux inhibitors in TRPC4/5HT1a cells, confirmation, counter-screen for TRPC4 inhibitor project, cell-based, second counter screen, HEK293 TRPC4/5HT1a, Fluo-4 (AID 434978;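 active = primary screen active whose calcium signal fell more than 3 SD beyond the full-serotonin control mean in both duplicate plates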;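 note: serotonin given first at submaximal then at maximal dose after compound preincubation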). Particulars: Fluo-4 calcium flux, at 10 µM, serotonin added to trigger calcium flux; stronger effect = higher value.
The test system of assay [15] is TRPC4 (mouse), co-expressed with 5HT1a in HEK293. The experiment in a line: calcium flux potentiators in TRPC4/5HT1a cells, confirmation, counter-screen for TRPC4 potentiator project, cell-based, second counter screen, HEK293 TRPC4/5HT1a, Fluo-4 (AID 434979;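 active = signal rise over 3 SD above mean of control wells given weak agonist, in both repeats and first screen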). The note with it: Fluo-4 calcium flux, at 10 µM, serotonin added at its EC20 dose; stronger effect = higher value.
The nature of assay [16]: calcium flux activation in mu-opioid HEK293 cells, confirmation, counter-screen for TRPC4 activator project, cell-based, HEK293 mu-opioid receptor line (AID 449723;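 active = hit in primary screen, with calcium signal over 5 SD above buffer well mean in both duplicates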;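 note: counter screen cells carry the mu-opioid receptor alone and lack TRPC4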). The note with it: Fluo-4 calcium fluorescence, at 10 µM; stronger effect = higher value.
Assay [17] in a line: calcium flux enhancement in mu-opioid HEK293 cells, confirmation, counter-screen for TRPC4 allosteric potentiator project, cell-based, HEK293 mu-opioid receptor line (AID 449724;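 active = calcium signal rise more than 3 SD above the low-dose agonist control mean, in both duplicate plates and the primary screen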;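 note: HEK293 cells carrying mu-opioid receptor only with no TRPC4 channel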). Particulars: Fluo-4 calcium flux, at 10 µM, compound added before EC20 DAMGO stimulus; stronger effect = higher value.

Turning to `CCCn1c(N2CCN(S(=O)(=O)Cc3ccccc3)CC2)nc2ccccc21`, the outcome in assay [1], in [2], in [3], in assay [5], in [6] and in assay [7] was inactive. Besides, the outcome in assay [8], in [9], in assay [10], in [11], in [12] and in [13] was inactive. Besides, the result in assay [14], in assay [16] and in [17] was inactive. In addition, the figures for the potentiation in assay [4] and in [15] were 11% (active) and 22.3% (active), respectively.

On to `CCOC(=O)c1cn(Cc2ccccc2)c(C(=O)OC(C)(C)C)c1O`, for which the outcome in assay [1], in assay [2], in assay [3], in assay [4], in [5] and in assay [6] was inactive. Moreover, the result in assay [7], in assay [8], in assay [9], in [10], in assay [11] and in assay [12] was inactive. The outcome in assay [14], in assay [15] and in [17] was inactive. The results for the activation in [13] and in [16] were 54.1% (active) and 21.1% (active), respectively.

Regarding `COc1ccc(/C=C2/SC(=S)N(NS(=O)(=O)c3ccc(C)cc3)C2=O)cc1`, the result in assay [1], in assay [2], in assay [3], in assay [4], in assay [5] and in assay [6] was inactive. The result in [7], in [8], in [9], in assay [10], in assay [11] and in assay [12] was inactive. Besides, the outcome in assay [13], in assay [14], in assay [15], in [16] and in [17] was inactive.

For `CC(=O)c1ccc(N2CCN(C(=O)C3CCN(S(=O)(=O)c4ccc5c(c4)CC(C)N5C(=O)C4CC4)CC3)CC2)cc1` (stereo not given), the outcome in assay [1], in assay [2], in assay [3], in assay [5], in [6] and in assay [7] was inactive. Further, the outcome in assay [8], in assay [9], in [10], in assay [11], in assay [12] and in assay [13] was inactive. Moreover, the result in [14], in assay [16] and in [17] was inactive. For the same compound, the potentiation in [4] is 9% (active); in assay [15], 14.8% (active).

Consider `O=[N+]([O-])c1ccccc1CN1CCN(S(=O)(=O)c2ccccc2)CC1`, for which the result in [1], in assay [2], in assay [3], in [5], in [6] and in assay [7] was inactive. Moreover, the outcome in assay [8], in [9], in assay [10], in assay [11], in assay [12] and in assay [13] was inactive. Besides, the result in assay [14], in assay [15], in assay [16] and in assay [17] was inactive. Further, the potentiation in assay [4] is 11% (active).

Turning to `Cc1ccc(C(=O)c2no[n+]([O-])c2C(=O)c2ccc(C)cc2)cc1`, the outcome in assay [1], in assay [2], in assay [5], in assay [6], in assay [7] and in assay [8] was inactive. The result in [9], in [10], in assay [11], in [12], in assay [13] and in assay [14] was inactive. Further, the result in assay [16] and in assay [17] was inactive. The potentiation in assay [3] was 23% (active); in assay [4], 89% (active); in assay [15], 59.9% (active).

Regarding `Cc1ccc(NC(=O)CN(C)C(=O)CNC(=O)c2sc3ccccc3c2Cl)cc1`, the outcome in assay [1], in [2], in assay [3], in assay [4], in assay [5] and in assay [6] was inactive. Besides, the result in assay [7], in assay [8], in assay [9], in assay [10], in [11] and in [12] was inactive. Besides, the result in [13], in [14], in assay [16] and in assay [17] was inactive. Further, the potentiation in [15] is 29.5% (active).

For the compound `CC(C)c1nc(N2CCOCC2)c(C#N)c2c1CCCC2`, the outcome in assay [1], in assay [2], in [3], in assay [4], in assay [5] and in [6] was inactive. Further, the result in assay [7], in [8], in assay [9], in [10], in assay [11] and in [12] was inactive. Also, the result in assay [13], in assay [14], in assay [15], in assay [16] and in [17] was inactive.

For `CC(C)(C)NC(=S)N/N=C\c1ccc(-c2ccc([N+](=O)[O-])cc2)o1`, the result in assay [1], in assay [2], in assay [3], in [4], in assay [5] and in [6] was inactive. For the same compound, the outcome in [7], in [8], in [9], in assay [10], in assay [11] and in assay [13] was inactive. Also, the result in assay [14], in assay [16] and in assay [17] was inactive. The potentiation, percent of control in [12] was 142% (active). The potentiation in assay [15] was 15.4% (active).

As for `Cc1ccc2[nH]c(C)c(CCN(Cc3cccnc3)C(=S)NC(C)(C)C)c2c1`, the outcome in assay [1], in assay [2], in assay [3], in assay [4], in assay [5] and in [6] was inactive. The outcome in assay [7], in assay [8], in assay [9], in assay [10], in assay [11] and in assay [12] was inactive. Besides, the outcome in assay [13], in [14], in [15], in assay [16] and in [17] was inactive.

With `c1ccc(Nc2nc(N3CCCCC3)nc(N3CCNCC3)n2)cc1`, the outcome in assay [1], in assay [2], in [3], in assay [4], in assay [5] and in assay [6] was inactive. In addition, the result in [7], in [8], in [9], in assay [10], in assay [11] and in assay [12] was inactive. For the same compound, the result in assay [13], in [14], in [16] and in assay [17] was inactive. In addition, the potentiation in [15] is 44.6% (active).

`Cc1ccc(C(=O)OCCN2CCN(c3ncc(C(F)(F)F)cc3Cl)CC2)cc1`: the outcome in [1], in assay [2], in assay [3], in assay [5], in [6] and in [7] was inactive. The outcome in assay [8], in [9], in assay [10], in assay [11], in [12] and in assay [13] was inactive. Also, the result in [14], in [16] and in assay [17] was inactive. For the same compound, the potentiation in [4] is 9% (active); in assay [15], 14.3% (active).

As to `CC(C(=O)c1ccc(Br)cc1)[n+]1cccc(NC(=O)c2ccccc2)c1` (stereo not given), the result in assay [1], in [2], in [3], in assay [4], in assay [5] and in [6] was inactive. The result in [7], in [8], in assay [9], in assay [10], in assay [11] and in assay [12] was inactive. Also, the result in [13], in assay [14], in [15], in [16] and in assay [17] was inactive.

Turning to `Cc1ccc(CNC(=O)CSc2nc(=O)n3ccccc3n2)cc1`, the outcome in assay [1], in [2], in assay [3], in [4], in [5] and in [6] was inactive. The outcome in [7], in assay [8], in [9], in [10], in [11] and in assay [12] was inactive. For the same compound, the result in assay [13], in assay [14], in [15], in assay [16] and in assay [17] was inactive.

Consider `Cc1cc(NC(=O)CCN2CCN(Cc3ccccc3)CC2)ccc1Br`, for which the result in [1], in assay [2], in [4], in [5], in assay [6] and in [7] was inactive. The result in assay [8], in assay [9], in [10], in [11], in [12] and in assay [13] was inactive. Further, the result in [14], in assay [15], in assay [16] and in assay [17] was inactive. For the same compound, the potentiation in assay [3] is 18% (active).
